These results are taken from PubChem BioAssay (Tox21).

Experiment [1] can be described thus: qHTS assay to test for compound auto fluorescence at 535 nm (green) in HEK293 cells (AID 720680).
The nature of experiment [2]: qHTS assay to test for compound auto fluorescence at 460 nm (blue) in HEK293 cell free culture (AID 720681). An outline of the steps: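 Compounds were added to cell-free DMEM with 10% FBS and fluorescence read directly. The blue channel used 405 nm excitation and 460 nm emission, with triamterene as the reference fluorophore.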
In general terms: qHTS replaces the single test concentration by a dilution series.

A short description of experiment [3]: qHTS assay to test for compound auto fluorescence at 535 nm (green) in HEK293 cell free culture (AID 720682). An outline of the steps:
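Intrinsic compound fluorescence is measured in culture medium containing 10% FBS, with excitation at 485 nm and detection at 535 nm, referenced to fluorescein.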

Experiment [4] can be described thus: qHTS assay to test for compound auto fluorescence at 590 nm (red) in HEK293 cell free culture (AID 720683). An outline of the steps:
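Cell-free wells of DMEM with 10% FBS received compound, and intrinsic fluorescence was read at excitation/emission 540/590 nm. Values expressed as equivalence to Rose Bengal sodium.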

Experiment [5] in a line: qHTS assay to test for compound auto fluorescence at 590 nm (red) in HepG2 cell free culture (AID 720684). An outline of the steps: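 Compound was pinned into wells holding MEM with 10% FBS and no cells, and red fluorescence was read at Ex/Em 540/590 nm. Signal is expressed as auto fluorescence equivalency relative to Rose Bengal sodium.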
A short description of experiment [6]: qHTS assay to test for compound auto fluorescence at 460 nm (blue) in HepG2 cell free culture (AID 720685). The method, boiled down:
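Compound (23 nL) or DMSO pinned into cell-free MEM with 10% FBS; blue fluorescence read at 405/460 nm excitation/emission, expressed as auto-fluorescence equivalency to triamterene.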

Experiment [7] can be described thus: qHTS assay to test for compound auto fluorescence at 535 nm (green) in HepG2 cell free culture (AID 720686).
A short description of experiment [8]: qHTS assay to test for compound auto fluorescence at 460 nm (blue) in HepG2 cells (AID 720687). The method, boiled down:
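HepG2 cells in MEM with 10% FBS, attached overnight at 37 C, were exposed to compound or DMSO for 1 hr at 37 C, 5% CO2. Blue fluorescence was read at 405/460 nm, with triamterene as reference fluorophore.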

For experiment [9], the target named is Glucocorticoid receptor (Homo sapiens) (UniProt P04150). Briefly: qHTS assay to identify small molecule agonists of the glucocorticoid receptor (GR) signaling pathway (AID 720691; active = well fitted activation curve with a large enough effect in the signal ratio in the repeat runs, not every such curve was filed as active; inconclusive = weak or mixed curves, or effect the other way; inactive = no such curve, though single readings can be large or run the other way; the % refers to the signal ratio; note: potency is the fitted concentration of half-maximal effect). To be noted: GR-bla HeLa, beta-lactamase reporter ratio, 18 h; activation: at 62.4 µM (top of the series). The method, boiled down:
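Reporter read-out: fluorescence intensity following 2 h room-temperature LiveBLAzer B/G FRET substrate loading. Prior step: GR-bla HeLa cells held 4 h, then treated 18 h at 37 C.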

Molecules are shown by their SMILES. Calls of active or inactive are those of the source. Unless noted, calls come from the whole dose curve; as a rule, active = well fitted curve in the direction sought with a large enough effect in the repeat runs; inconclusive = weak or mixed curves; inactive = flat fitted curve, though single readings scatter.
% is set by controls: 0 for no effect and ±100 for the full control effect.

Chain of Glucocorticoid receptor (Homo sapiens) (P04150 whole entry, looked up): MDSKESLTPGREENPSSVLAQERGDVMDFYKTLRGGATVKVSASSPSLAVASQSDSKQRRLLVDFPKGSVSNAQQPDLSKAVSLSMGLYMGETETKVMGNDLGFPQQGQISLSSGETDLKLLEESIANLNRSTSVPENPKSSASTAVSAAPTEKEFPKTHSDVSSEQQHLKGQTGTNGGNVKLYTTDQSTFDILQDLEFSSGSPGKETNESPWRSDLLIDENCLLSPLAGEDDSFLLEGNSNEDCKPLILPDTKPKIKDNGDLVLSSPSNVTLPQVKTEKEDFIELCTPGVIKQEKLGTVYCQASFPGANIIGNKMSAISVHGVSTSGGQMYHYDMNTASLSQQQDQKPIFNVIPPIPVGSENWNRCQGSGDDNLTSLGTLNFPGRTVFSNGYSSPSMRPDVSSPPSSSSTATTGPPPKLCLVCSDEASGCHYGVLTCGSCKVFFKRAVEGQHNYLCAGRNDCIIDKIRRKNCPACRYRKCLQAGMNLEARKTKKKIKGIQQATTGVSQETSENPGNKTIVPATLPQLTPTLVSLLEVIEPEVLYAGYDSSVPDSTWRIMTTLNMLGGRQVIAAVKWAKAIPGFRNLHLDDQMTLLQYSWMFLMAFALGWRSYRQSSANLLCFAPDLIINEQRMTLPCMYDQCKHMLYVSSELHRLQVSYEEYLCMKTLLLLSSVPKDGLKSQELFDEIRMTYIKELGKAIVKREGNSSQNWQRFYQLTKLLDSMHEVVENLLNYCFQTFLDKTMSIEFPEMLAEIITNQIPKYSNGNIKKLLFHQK

In the case of `CC(=O)N[C@@H](CC(=O)N[C@@H](CCC(=O)O)C(=O)O)C(=O)O`, the Potency result in [1], in [2], in experiment [3], in experiment [4], in experiment [5] and in experiment [7] was “inactive” throughout. The compound was classed as inactive in experiment [6] and in experiment [8].
With `Cc1cc(-n2c(=O)[nH]c(=O)n(C)c2=O)ccc1Oc1ccc(S(=O)(=O)C(F)(F)F)cc1`, the Potency result in [1], in experiment [2], in experiment [3], in [4], in experiment [5] and in [7] was “inactive” each time. Further, in experiment [9], the Potency result is “inactive”. Also, the compound was called inactive in [6] and in [8].
Consider `CC(C)(C)c1ccc(CN2CCN(C(c3ccccc3)c3ccc(Cl)cc3)CC2)cc1` (centres undefined), for which the Potency entry in experiment [1], in experiment [2], in [3], in experiment [4], in [5] and in [7] was “inactive” each time. Moreover, the Potency entry in experiment [9] was “inactive”. Further, the compound was classed as inactive in experiment [6] and in experiment [8].
For `CCCCCCCCCCCCCC[n+]1ccc(C)cc1`, the Potency entry in experiment [1], in experiment [2], in [3], in [4], in experiment [5] and in [7] was “inactive” throughout. For the same compound, in experiment [9], the Potency result is “inactive”. Further, the compound was classed as inactive in experiment [6] and in [8].
For the compound `CCCCCCCCCCCCCCCC(=O)OC[C@@H](O)[C@H]1OC[C@H](O)[C@H]1O`, the Potency entry in [1], in experiment [2], in [3], in [4], in experiment [5] and in experiment [7] was “inactive” each time. In addition, the Potency result in experiment [9] was “inactive”. Besides, the compound was called inactive in [6] and in experiment [8].
In the case of `CC(=O)O[C@H]1CC[C@@]2(C)C(=CC[C@@H]3[C@@H]2CC[C@]2(C)C(c4cccnc4)=CC[C@@H]32)C1`, the Potency result in experiment [1], in experiment [2], in experiment [3], in experiment [4], in [5] and in experiment [7] was “inactive” throughout. For the same compound, in experiment [9], the Potency result was “inactive”. For the same compound, the compound was called inactive in experiment [6] and in experiment [8].
As for `CC(C)[C@@H](N)C(=O)O`, the Potency entry in [1], in experiment [2], in experiment [3], in experiment [4], in experiment [5] and in experiment [7] was “inactive” each time. Moreover, in [9], the Potency result was “inactive”. Besides, the result in experiment [6] and in experiment [8] was inactive.
As to `CC(/C=C/C=C(\C)C(=O)O[C@@H]1O[C@H](CO[C@@H]2O[C@H](CO)[C@@H](O)[C@H](O)[C@H]2O)[C@@H](O)[C@H](O)[C@H]1O)=C\C=C\C=C(C)\C=C\C=C(/C)C(=O)O[C@@H]1O[C@H](CO[C@@H]2O[C@H](CO)[C@@H](O)[C@H](O)[C@H]2O)[C@@H](O)[C@H](O)[C@H]1O`, the Potency result in [1], in experiment [2], in experiment [3], in [4], in [5] and in experiment [7] was “inactive” throughout. In addition, in experiment [9], the Potency result is “inactive”. In addition, the result in [6] and in [8] was inactive.
Take `CCN(CC)CCC(=O)N1c2ccccc2Sc2ccc(Cl)cc21`: the Potency entry in experiment [1], in [2], in experiment [3], in experiment [4], in experiment [5] and in experiment [7] was “inactive” throughout. The Potency entry in [9] was “inactive”. The compound was classed as inactive in [6] and in [8].
`CCC[C@@]1(CCc2ccccc2)CC(O)=C([C@H](CC)c2cccc(NS(=O)(=O)c3ccc(C(F)(F)F)cn3)c2)C(=O)O1`: the Potency result in [1], in experiment [2], in experiment [3], in [4], in experiment [5] and in experiment [7] was “inactive” each time. In addition, the Potency entry in experiment [9] was “inactive”. Also, the compound was classed as inactive in [6] and in experiment [8].
With `C=CC[C@@H]1/C=C(\C)C[C@H](C)C[C@H](OC)[C@H]2O[C@@](O)(C(=O)C(=O)N3CCCC[C@H]3C(=O)O[C@H](/C(C)=C/[C@@H]3CC[C@@H](O)[C@H](OC)C3)[C@H](C)[C@@H](O)CC1=O)[C@H](C)C[C@@H]2OC`, the Potency result in experiment [1], in experiment [2], in experiment [3], in experiment [4], in experiment [5] and in experiment [7] was “inactive” throughout. Further, the Potency result in experiment [9] is “inactive”. In addition, the outcome in [6] and in experiment [8] was inactive.
With `C=C1/C(=C\C=C2/CCC[C@]3(C)[C@@H]([C@H](C)OCCC(C)(C)O)CC[C@@H]23)C[C@@H](O)C[C@@H]1O`, the Potency entry in experiment [1], in experiment [2], in experiment [3], in experiment [4], in experiment [5] and in [7] was “inactive” throughout. The compound was called inactive in [6] and in [8].
For the compound `CCOC(=O)O[C@]1(C(=O)COC(=O)CC)CC[C@H]2[C@@H]3CCC4=CC(=O)C=C[C@]4(C)[C@H]3[C@@H](O)C[C@@]21C`, the Potency entry in [1], in experiment [2], in [3], in experiment [4], in experiment [5] and in [7] was “inactive” in each case. Further, the call in experiment [6] and in experiment [8] was inactive. For the same compound, in experiment [9], the Potency is 28.8 nM (active).
As to `CCc1ccc2c(c1)N(CC(C)CN(C)C)c1ccccc1S2` (centres undefined), the Potency result in experiment [1], in experiment [2], in experiment [3], in experiment [4], in experiment [5] and in experiment [7] was “inactive” each time. Besides, in experiment [9], the Potency result is “inactive”. Moreover, the call in experiment [6] and in [8] was inactive.
For the compound `COC(=O)CCC[N+](C)(C)C`, the Potency result in experiment [1], in experiment [2], in experiment [3], in experiment [4], in experiment [5] and in [7] was “inactive” in each case. Further, the call in experiment [6] and in [8] was inactive.
With `CC[C@@]1(O)C(=O)OCc2c1cc1n(c2=O)Cc2cc3c([N+](=O)[O-])cccc3nc2-1`, the Potency result in [1], in [2], in experiment [3], in experiment [4], in [5] and in experiment [7] was “inactive” each time. Moreover, the compound was classed as inactive in experiment [6] and in [8]. The activation in experiment [9] was 5.3% [inconclusive] (active).
As to `CCCCCCCCCCCCCCCCCC(=O)[O][Al]`, the Potency result in experiment [1], in experiment [2], in [3], in experiment [4], in experiment [5] and in experiment [7] was “inactive” each time. Also, the Potency entry in [9] was “inactive”. Moreover, the compound was classed as inactive in experiment [6] and in experiment [8].
As to `CC1(O)CCC(C(C)(C)O)CC1` (centres undefined), the Potency entry in experiment [1], in experiment [2], in experiment [3], in experiment [4], in [5] and in [7] was “inactive” in each case. The Potency result in experiment [9] is “inactive”. Besides, the call in experiment [6] and in [8] was inactive.
